# Sampled rows, rich in hits. Any-hit rate of the full collection: about 6.2%.
# AI-2 QS modul – modulators of Vibrio harveyi AI-2 quorum sensing system. 300,000 tested, 0.4% active. Vibrio harveyi JMH597 AI-2 luminescence/OD600 ratio, 9 h; stronger effect = lower value; strain lacks LuxN and CqsS sensors; 0 = neutral-control median. activity change, % at 7.5 µM; in the data active = activity change below about -75%, passing the limit was not always enough;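 note: luminescence divided by OD600 gain over 9 h not by final OD600 alone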
# Mot1-301 SUMO – blocks SUMOylation pathway, rescuing yeast Mot1-301 growth | S. cerevisiae Mot1-301 growth rescue, ATP luminescence, 38.5C; percent above DMSO median, 100 means doubled | growth rescue, % at 18.8 µM | 320,000 tested, 1% active;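 active = every valid replicate shows activation above 250% relative to neutral control wells; inactive = the rest, any valid replicate at or below 250%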;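 note: OY570 slx delta 5 strain wells were the positive control but not used for scaling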
# AHR act – activators of human aryl hydrocarbon receptor | activation, % at 5 µM | 320,000 tested, 2.5% active | P35869 | AHR-responsive luciferase reporter cells, luminescence; in the data active = activation above about 47%;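 note: 0% = vehicle wells and 100% = reference agonist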
# Target sequence (P35869 whole entry, looked up): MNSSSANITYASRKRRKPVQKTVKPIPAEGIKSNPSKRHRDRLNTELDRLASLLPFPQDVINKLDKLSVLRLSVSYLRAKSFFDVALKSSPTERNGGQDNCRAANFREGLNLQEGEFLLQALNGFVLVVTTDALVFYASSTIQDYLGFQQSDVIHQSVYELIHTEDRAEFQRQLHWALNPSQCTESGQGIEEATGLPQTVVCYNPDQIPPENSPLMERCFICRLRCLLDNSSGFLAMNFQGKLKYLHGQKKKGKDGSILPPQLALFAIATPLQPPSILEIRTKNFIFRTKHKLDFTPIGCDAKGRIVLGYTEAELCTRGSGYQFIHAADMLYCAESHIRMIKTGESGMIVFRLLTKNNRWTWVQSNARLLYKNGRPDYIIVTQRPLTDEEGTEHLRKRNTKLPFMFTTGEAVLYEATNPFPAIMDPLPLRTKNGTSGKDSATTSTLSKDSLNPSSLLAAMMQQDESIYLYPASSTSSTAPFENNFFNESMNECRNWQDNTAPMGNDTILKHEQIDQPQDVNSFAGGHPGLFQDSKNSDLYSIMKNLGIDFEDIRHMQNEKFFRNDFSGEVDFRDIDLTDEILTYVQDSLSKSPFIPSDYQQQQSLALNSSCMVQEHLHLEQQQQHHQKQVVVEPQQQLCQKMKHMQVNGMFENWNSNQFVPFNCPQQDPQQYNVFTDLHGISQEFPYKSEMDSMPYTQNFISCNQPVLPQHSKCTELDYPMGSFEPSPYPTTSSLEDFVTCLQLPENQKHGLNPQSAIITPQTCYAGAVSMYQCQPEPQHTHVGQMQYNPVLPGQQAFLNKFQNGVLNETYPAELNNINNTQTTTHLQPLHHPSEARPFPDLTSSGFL
# NR3A LBD binder – modulates the human NR3A ligand-binding domain; Tm shift relative to glycine control, % at 25 µM; NR3A LBD differential scanning fluorimetry, Tm shift; 0% = protein alone, 100% = glycine-bound protein; 340,000 tested, 2.5% active;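 active = melting temperature shift of at least 10% of the positive control shift, at one fixed dose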
# NTR1 ag – agonists of human neurotensin receptor NTR1. 330,000 tested, 0.17% active. NTR1-U2OS beta-arrestin-GFP spot imaging, agonist mode. activation, % at 20 µM. AID 493036. P30989;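 active = activation at or above 40% of the spot to cytoplasm intensity ratio, with at least 20 cells analyzed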;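 note: 0% = DMSO without peptide and 100% = 100 nM NTR1 peptide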
# H9c2 protect – protects H9c2 cardiomyocytes from peroxide injury; 360,000 tested, 0.63% active; protection from H2O2 cell death, % at 20 µM; AID 588492; H2O2 injury protection, ATPLite, 2 h;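 active = compounds giving at least 50% protection of heart cells from peroxide-induced death in the single-dose screen, raw or plate-pattern-corrected value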;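 note: 0% = DMSO wells with peroxide and 100% = DMSO wells without peroxide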
# * hit, by the source's call; nt = no result given.
SMILES,AI-2 QS modul,Mot1-301 SUMO,AHR act,NR3A LBD binder,NTR1 ag,H9c2 protect
COc1ccc(C(=O)NC(=S)NCc2cccnc2)cc1Br,18,-4,51*,0,2,-1
CCC(NS(=O)(=O)c1ccc2c(c1)Cc1cc(S(=O)(=O)NC(CC)C(=O)O)ccc1-2)C(=O)O (centres undefined),21,-9,-1,-1,0,1
CC(Oc1ccc2c(-c3ccccc3)cc(=O)oc2c1)C(=O)N1CCC[C@@H]1C(N)=O (some centres undefined),0,0,1,-2,-2,12
O=C(O)c1ccccc1-c1ccccc1C(=O)NNc1ccccc1,18,68,-2,14*,0,-2
CC(C)C[C@H]1CNC(=O)C(=O)N1CC1CCN(CC2CCC(C)CC2)CC1 (some centres undefined),nt,nt,nt,nt,nt,3
CCOc1ccc(NC(=O)CSc2nnnn2CC(=O)O)cc1,2,-12,1,0,0,-3
O=C(Nc1cnccn1)Nc1cccc(Cl)c1Cl,23,-1,49*,-2,-2,-8
COc1ccc(NC(=O)CSc2nnnn2-c2ccc(F)cc2)cc1,5,9,2,14*,0,-1
CC(=O)NS(=O)(=O)c1ccc(NC(=O)C(C)NS(=O)(=O)/C=C/c2ccccc2)cc1 (centres undefined),nt,7,-1,-1,1,-6
CC(=O)c1c(C)[nH]c(-c2ccccc2)nc1=S,-9,-5,66*,4,-1,1
COc1ccc2c(C)cc(SCC(=O)NC3CCCC3)nc2c1,nt,-5,17,-3,0,1
COc1ccc(CCNC(=O)Nc2ccc3nc([C@@H]4O[C@H](CO)[C@@H](O)[C@H](O)[C@H]4O)[nH]c3c2)cc1Br,nt,nt,nt,nt,nt,-2
CC(=O)NC(c1ccccc1)c1nc(-c2cccc(C(F)(F)F)c2)cs1 (centres undefined),nt,nt,nt,nt,nt,-8
OC1CCN(c2cc(-c3ccccc3)nc3cc(-c4ccc(F)cc4)nn23)CC1,17,-28,2,-30,20,-2
O=C(CSc1nnc(-c2ccc(O)cc2)o1)Nc1ccc2c(c1)OCCO2,21,nt,4,7,-1,-3
N#C/C(=C\c1ccc(N2CCOCC2)c([N+](=O)[O-])c1)c1nc2ccccc2[nH]1,13,6,34,1,26,62*
COc1ccc(OCC(=O)Nc2c3c(nn2-c2ccccc2)CS(=O)(=O)C3)cc1,29,1,2,1,0,7
COc1cc2ccccc2cc1C(=O)NC(=S)Nc1cccc(C(=O)O)c1,60,4,-1,1,0,3
O=C(c1ccc(Cl)c([N+](=O)[O-])c1)N(c1ccccn1)c1ccccn1,28,0,4,15*,2,3
O=C(Nc1c2c(nn1-c1cccc(Cl)c1)CS(=O)(=O)C2)c1ccco1,32,8,2,-1,3,-2
CN1C(C(=O)NCc2cccc(C(F)(F)F)c2)CC2Cn3c(nc4cc(Cl)c(Cl)cc43)C21 (centres undefined),13,277*,2,-8,-2,-8
CCC(=NCCc1c(C)[nH]c2ccccc12)C1=C(O)CC(c2ccccc2)CC1=O (centres undefined),18,21,2,16*,6,3
CCN(CC)c1ccc(NC(=O)CSc2nc3ccccc3c(=O)[nH]2)cc1,15,5,63*,-9,0,36
CCOc1cc(C(=O)N(C)CC(=O)Nc2cccc(F)c2)ccc1OCC(=O)N1CCCCC1,16,-12,16,1,0,11
COc1cccc(CN2CCNC(=O)C2CC(=O)NCC(C)(C)N2CCOCC2)c1OC (centres undefined),11,-12,0,-1,0,-1
SMILES,AI-2 QS modul,Mot1-301 SUMO,AHR act,NR3A LBD binder,NTR1 ag,H9c2 protect
CCNC(=S)N(CCc1c(C)[nH]c2ccc(Cl)cc12)Cc1ccco1,-2,nt,47*,9,21,-13
Cc1[nH]n(-c2ccccc2)c(=O)c1C(C[N+](=O)[O-])c1ccc(F)cc1 (centres undefined),8,173,1,0,3,2
O=C(COC(=O)c1ccco1)Nc1ccc(Br)cc1,-44,-5,1,11*,2,-4
COc1ccc(/C=N\Nc2ccc([N+](=O)[O-])cc2[N+](=O)[O-])c(C(=O)O)c1OC,22,8,5,0,0,-4
Cc1cc(S(=O)(=O)NC(C)c2nnc3ccccn23)ccc1Br (centres undefined),nt,4,-2,1,-2,4
O=[N+]([O-])c1ccc(Sc2ncccn2)c([N+](=O)[O-])c1,32,-23,0,-2,2,1
Cc1c(C(=O)NNC(=S)Nc2ccc(S(N)(=O)=O)cc2)oc2ccccc12,-1,-10,-4,6,0,6
O=C(NCCN1CCN(c2ccccc2)CC1)Nc1ccccc1Br,-7,12,nt,-1,2,-4
COc1ccc(N(CCCN2C(=O)c3cccc4cccc(c34)C2=O)C(=O)c2cccnc2)cc1,18,12,75*,-3,2,22
COc1ccc(CCNS(=O)(=O)c2cccc(S(=O)(=O)N3CCCC3)c2)cc1OC,26,nt,nt,14*,nt,-16
O=C1N=C(N2CCCCC2)S/C1=C\c1ccncc1,28,-2,7,2,-1,4
O=C(Nc1nccc(-c2cccs2)n1)c1cccs1,3,58,48*,-2,-1,-3
CCn1c(CNC(=O)c2cccc(C)c2)nnc1SCC(=O)Nc1nnc(C)s1,13,0,-2,-1,-1,0
C/C(=N/Nc1ccnc2cc(Cl)ccc12)c1ccc(O)cc1,14,3,56*,14*,13,1
COc1ccc(OC)c(/C=N/NC(=O)CCc2ccc(O)c(O)c2)c1,-8,-2,9,22*,-1,51*
CC(C)Oc1ccccc1/C=N/Nc1ccccc1[N+](=O)[O-],18,-8,55*,-7,5,-7
CC(=O)Nc1ccc(S(=O)(=O)NCCC(=O)Nc2ccc(C)c(Cl)c2)cc1,13,-24,0,5,0,9
O=C(N/N=C/c1ccc[nH]1)c1cc2ccccc2cc1O,37,-22,21,11*,-1,6
O=S(=O)(Nc1ccc2c(c1)CCC2)c1cccs1,35,-16,2,-3,-3,-2
COc1cc2[nH]c(=S)nc(NCc3cccs3)c2cc1OC,49,-8,60*,-5,1,4
Cc1ccc(NC(=O)c2nnn(CC(=O)Nc3ccccc3)c2N)cc1C,25,300,48*,-6,2,-4
CC(=O)Nc1ccc(-c2csc(Nc3cc(C)ccn3)n2)cc1,14,11,-2,25*,11,-12
COc1ccc(NC(=O)c2sc(NC(=O)COc3ccccc3)nc2C)cc1,10,5,23,14*,-2,15

# Assay outcomes: PubChem BioAssay, several laboratories
